Assay outcomes as filed in PubChem.
In the library only some 3.4% were active in any assay of this set; here they are far more common.
MITF act: MITF TRPM1 promoter activation in melanoma cells; activation, % at 12.5 µM; SK-MEL-5 TRPM1-promoter luciferase, 24 h; % of positive control, neutral wells = 0; hit rate 0.75% among 300,000; AID 588334;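 active = mean activation of at least 80% with every replicate also reaching 80%; inconclusive = mean reaches 80% but some replicate falls short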;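 also: 0% = neutral control wells and 100% = parthenolide positive control wells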
esBAF inh: SWI/SNF esBAF complex inhibition. reporter increase, % at 12.5 µM. hit rate 2% among 350,000. mouse ES cells, Bmi1-luciferase knock-in reporter, 24 h; 100% = twice the neutral-well signal; in the data active = activation above about 40%; inconclusive = no clear call, values can overlap the other calls;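 also: 0% = median of the plate's neutral control wells and 100% = double that signal; a rise in the Bmi1 reporter signal indicates esBAF inhibition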
Wnt bcat act: activators of Wnt/beta-catenin signaling; hit rate 1.2% among 300,000; activation, % at 9.35 µM; Wnt/beta-catenin reporter cell assay, activator, plate reader; in the data active = activation above about 30%, passing the limit was not always enough; inconclusive = no clear call, values can overlap the other calls;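 also: 0% = neutral control wells and 100% = positive control wells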
Env fusion inh: blocks HIV Env-driven cell-cell fusion. hit rate 1.1% among 360,000. HeLa-JRFL Env/CEM21 cell fusion, luciferase. inhibition, % at 12.3 µM. AID 651610;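 active = mean replicate inhibition score of at least 50 and every replicate individually at or above 50; inconclusive = only one of the two criteria met; inactive = mean below 50 and not all replicates reaching 50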;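 also: 0% = plate neutral controls and 100% = maraviroc near 300 nM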
miR122 inh: miR-122 inhibition in Huh7 cells; Huh7 miR-122 Renilla luciferase sensor, 48 h; neutral wells = 0, positive control = 100; activation (reporter increase), % at 12.5 µM; hit rate 0.3% among 340,000; AID 602342;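 active = mean replicate activation score at least 90 and every replicate individually at or above 90; inconclusive = only one of the two criteria met; inactive = neither criterion met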;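 also: higher luciferase means less miR-122 activity so hits act as miR-122 inhibitors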
An asterisk follows results filed as active; [ ] = another dose, or the depositor's remark.

`Cc1ccc(-c2nc3ccc(Cl)cn3c2Cc2cccc(F)c2)cc1` gave esBAF inh 50*, Wnt bcat act 2, Env fusion inh -50 and miR122 inh -1.
For Cc1nc2ccc(NC(=O)c3sccc3C)cc2s1 the results were MITF act 44, esBAF inh 46*, Wnt bcat act 12 and miR122 inh -2.
`Cc1cc(NC(=O)OC2CCCCC2)ccc1[N+](=O)[O-]` gave MITF act 120*, esBAF inh 67*, Wnt bcat act 16, Env fusion inh -152 and miR122 inh -4.
For COc1ncnc2c1ncn2CCCN[C@H](C)c1cccc2ccccc12 the results were esBAF inh -2, Wnt bcat act -2 and miR122 inh -2.
Cc1nc(SCc2ccccc2)nc2c1CCC2 was read as MITF act 93*, esBAF inh 100*, Wnt bcat act 16, Env fusion inh -34 and miR122 inh -2.
CO[C@@H]1CN(C)C(=O)c2ccc(NC(=O)c3ccccc3F)cc2OC[C@H](C)NC[C@@H]1C was read as esBAF inh -2, Env fusion inh 11[16.7 µM] and miR122 inh -18[16.7 µM].
Screening O=C(NCc1ccc(F)cc1)c1ccc2c(=O)n3c(nc2c1)CCCCC3 returned esBAF inh 7, Wnt bcat act -4, Env fusion inh inconclusive and miR122 inh -2.
For Cc1cc(Cl)ccc1OCC(=O)NCCCN1CCOCC1 the results were MITF act -3, esBAF inh 8 and miR122 inh -2.
Screening COc1ccc(C(=O)/C=C/N(C)C)cc1 returned esBAF inh 9, Wnt bcat act 66*, Env fusion inh -155 and miR122 inh 4.
Screening OCC1OC(n2cnc3c(/C=C(\O)c4ccccc4)ncnc32)C(O)C1O (configuration not stated) returned MITF act 0, Wnt bcat act -5, Env fusion inh 55* and miR122 inh 27.
`O=C(C[C@@H]1C[C@H]2c3cc(NC(=O)CC4CC4)ccc3O[C@H]2[C@H](CO)O1)NCCc1ccccc1` gave esBAF inh 3, Env fusion inh -7[16.7 µM] and miR122 inh -2[16.7 µM].
Screening O=C(Cc1ccncc1)NCC[C@@H]1CC[C@@H](NC(=O)C2CCC2)[C@H](CO)O1 returned esBAF inh -1 and Env fusion inh -4[16.7 µM].
Screening CCOc1ccc(NS(=O)(=O)c2ccc(NC(=S)NC(=O)C(C)C)cc2)cc1 returned MITF act -1, esBAF inh 5 and miR122 inh 115*.
CC(=O)Nc1nc(C)cs1 was read as MITF act -5, esBAF inh 6, Wnt bcat act 0, Env fusion inh 15 and miR122 inh -4.
Screening CCC(=O)N1C[C@@H](C)[C@H](OC)CN(C)C(=O)c2cc(NS(=O)(=O)CC)ccc2OC[C@@H]1C returned esBAF inh -4, Env fusion inh -16[16.7 µM] and miR122 inh 15[16.7 µM].
CO[C@@H]1CN(C)C(=O)c2ccc(NC(C)=O)cc2OC[C@@H](C)N(Cc2cc(-c3ccccc3)on2)C[C@H]1C was read as esBAF inh 4.
Screening Cc1cc(NC(=O)CSc2nc3c(c(=O)n2Cc2ccccc2)SC(C)C3)no1 (configuration not stated) returned MITF act 21, esBAF inh 46*, Wnt bcat act 3, Env fusion inh -18 and miR122 inh 8.
Screening O=C1CN(C(=O)c2ccc(Br)o2)C(c2ccccc2)c2cc(Cl)ccc2N1 (configuration not stated) returned MITF act -21, esBAF inh 2, Wnt bcat act -2, Env fusion inh 58* and miR122 inh 5.
Cc1ccc(C)c(NC(=O)C2CC3CCC2C3)c1 (configuration not stated) was read as esBAF inh 26, Wnt bcat act 2, Env fusion inh -4 and miR122 inh -7.
For CC(=O)c1cccc(NC(=O)NCc2ccc3c(c2)OCO3)c1 the results were MITF act 8, esBAF inh 5 and Wnt bcat act 2.
`NC(=O)c1ccsc1NC(=O)c1ccc(S(=O)(=O)N2CCCCC2)cc1` gave esBAF inh 100*, Wnt bcat act 10, Env fusion inh -39 and miR122 inh -3.
For C/C=C/c1cnc2c(c1)C(=O)N([C@H](C)CO)C[C@@H](C)[C@H](CN(C)S(=O)(=O)c1cn(C)cn1)O2 the results were esBAF inh -17 and miR122 inh -4[16.7 µM].
`Cc1ccccc1-c1nnc(-c2cccs2)o1` gave MITF act 49, esBAF inh 42*, Wnt bcat act 2, Env fusion inh -47 and miR122 inh 0.
Screening COc1cccc(-c2cnc3c(c2)C(=O)N([C@@H](C)CO)C[C@@H](C)[C@@H](CN(C)C(C)=O)O3)c1 returned esBAF inh 0, Env fusion inh -23[16.7 µM] and miR122 inh 0[16.7 µM].
Cc1ccccc1-c1cnc2c(c1)C(=O)N([C@@H](C)CO)C[C@@H](C)[C@H](CN(C)CC1CCOCC1)O2 was read as esBAF inh -2, Env fusion inh -10[16.7 µM] and miR122 inh -3[16.7 µM].
`Cc1noc(C)c1S(=O)(=O)N(C)C[C@@H]1OCCCC[C@H](C)Oc2ccc(NC(=O)NC(C)C)cc2C(=O)N([C@H](C)CO)C[C@H]1C` gave esBAF inh 4, Env fusion inh 34[16.7 µM] and miR122 inh 5[16.7 µM].
`CN(C)CCn1c(=O)n(-c2ccc(F)cc2)c(=O)c2c3c(sc21)CCCCC3` gave MITF act -7, esBAF inh 9, Wnt bcat act 0 and Env fusion inh inconclusive.
Nc1nnnn1/N=C/C=C/c1ccccc1 was read as MITF act 23, esBAF inh 19 and miR122 inh -5.
Cc1noc(C)c1NC(=O)Nc1ccc2c(c1)CC(=O)N([C@H](C)CO)C[C@H](C)[C@@H](CN(C)C(=O)Nc1ccc3c(c1)OCO3)O2 was read as esBAF inh 0, Env fusion inh 1[16.7 µM] and miR122 inh 13[16.7 µM].
`CC=Cc1ccc2n(c1=O)C[C@@H]1[C@@H](CO)[C@H](C(=O)NCC(F)(F)F)[C@H]2N1C(=O)C1CCCCC1` (mixture of isomers) gave esBAF inh 4 and miR122 inh -4[16.7 µM].
For Cc1c(/C=C/C(=O)c2ccc(Cl)s2)cnn1C the results were esBAF inh inconclusive, Wnt bcat act 61*, Env fusion inh -23 and miR122 inh -2.
`Cc1cc(C(=O)Nc2cccc3c2O[C@H](CN(C)S(=O)(=O)c2c(C)noc2C)[C@H](C)CN([C@H](C)CO)C3=O)n(C)n1` gave esBAF inh -6 and miR122 inh 5[16.7 µM].
For O=C(c1ccc(Cl)cc1)c1cnc(Nc2ccccc2Cl)s1 the results were MITF act 99*, esBAF inh 57*, Env fusion inh -120 and miR122 inh 0.
CCC(=O)Nc1ccc(C(=O)OCc2ccccc2Cl)cc1 was read as MITF act 121*, esBAF inh inconclusive, Env fusion inh -127 and miR122 inh -12.
`Cn1c(=O)c2c(-c3ccccc3)n(-c3ccccc3)cc2n(C)c1=O` gave esBAF inh -12, Wnt bcat act -2, Env fusion inh -35 and miR122 inh -7.
Cc1cc(OCc2cc(C(=O)NC(C)c3cnn(C)c3)no2)cc(C)c1Cl (configuration not stated) was read as esBAF inh 72*, Env fusion inh -72 and miR122 inh 9.
